Out of some 96,000 compounds screened, about 1,400 (1.5%) were called active.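 How the source made its calls: active means activation factor of 2 or more for CYP2C9 at a 5 µM dose; inactive means the rest.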 For the sample, actives were picked, then their nearest neighbours and some compounds at random.
Each compound was assayed against Cytochrome P450 2C9 (Homo sapiens) (UniProt P11712) (assay: enhancers of cytochrome P450 2C9 turnover – biochemical, luminescence, primary screen (AID 1024;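 further: 0 = sulfaphenazole-blocked wells and 1 = vehicle-only wells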)). Settings: recombinant CYP2C9, luciferin-H conversion, at 5 µM, hits give high values, factor 1 = untreated enzyme, 0 = blocked.
Sequence of Cytochrome P450 2C9 (Homo sapiens) (P11712 whole entry, looked up): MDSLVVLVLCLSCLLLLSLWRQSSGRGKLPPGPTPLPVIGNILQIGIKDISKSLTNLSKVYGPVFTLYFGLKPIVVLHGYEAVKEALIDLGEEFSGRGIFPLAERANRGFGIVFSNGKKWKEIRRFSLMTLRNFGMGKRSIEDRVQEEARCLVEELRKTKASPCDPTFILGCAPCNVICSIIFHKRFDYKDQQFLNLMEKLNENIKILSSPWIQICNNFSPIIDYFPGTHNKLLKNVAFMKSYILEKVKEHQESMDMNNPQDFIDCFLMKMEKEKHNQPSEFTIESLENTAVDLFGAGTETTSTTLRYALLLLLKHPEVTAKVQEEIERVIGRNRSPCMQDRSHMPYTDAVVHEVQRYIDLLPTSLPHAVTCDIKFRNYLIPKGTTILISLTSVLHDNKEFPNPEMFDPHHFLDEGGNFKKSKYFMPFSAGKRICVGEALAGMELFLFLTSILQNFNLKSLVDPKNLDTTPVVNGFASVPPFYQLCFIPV

SMILES | activation factor
COc1ccc(/C=C2\CCCC3C2=NN(C(=O)c2scnc2C)C3c2ccc(OC)cc2)cc1 (stereo unspecified) | 0.2 (inactive)
Cc1ccc(S(=O)(=O)N2CCCC2C(=O)NCc2ccco2)cc1 (stereo unspecified) | 1.5 (inactive)
Cc1c(CCO)c(=O)[nH]n1C(=O)c1c(F)cccc1F | 1 (inactive)
CCOC(=O)C1(S(=O)(=O)c2ccc(Cl)cc2)CCN(Cc2ccccc2)CC1 | 0.8 (inactive)
COc1ccc(N(CC(=O)N/N=C/c2cccs2)S(=O)(=O)c2ccc(OC)c(OC)c2)cc1 | 0.6 (inactive)
COc1ccc(C(=O)N2CCc3cc(OC)c(OC)cc3C2c2cccc([N+](=O)[O-])c2)cc1 (stereo unspecified) | 0.4 (inactive)
COc1ccccc1-c1nnc(SCC(=O)Nc2ccccc2)o1 | 1.6 (inactive)
O=C1c2ccccc2C(=O)N1CCCc1nc(-c2ccccc2)no1 | 0.8 (inactive)
COc1ccccc1CNS(=O)(=O)c1ccc(C)cc1 | 2.6 (active)
CC(CC(=O)Nc1cc(C(F)(F)F)ccc1Cl)c1ccccc1 (stereo unspecified) | 2.4 (active)
Cc1ccn(C(CC(=O)c2ccc(Br)cc2)C(=O)O)n1 (stereo unspecified) | 2.1 (active)
Cc1c(Nc2cc(N3CCCC(C)C3)c3nonc3c2[N+](=O)[O-])c(=O)n(-c2ccccc2)n1C (stereo unspecified) | 0.6 (inactive)
O=C(CNC(=O)OCc1ccccc1)Oc1cc2oc(=O)cc(-c3ccccc3)c2cc1Cl | 0.2 (inactive)
COc1ccc(S(=O)(=O)Nc2ccc(S(=O)(=O)N3CCCCC3)cc2)cc1OC | 0.1 (inactive)
COC(=O)c1ccc(NC(=O)c2ccco2)cc1 | 0.8 (inactive)
COc1ccccc1-c1nnc(SCC(=O)N2CC(C)CC(C)C2)o1 (stereo unspecified) | 3.9 (active)
COc1ccc([N+](=O)[O-])cc1NC(=O)CCc1ccccc1 | 1.7 (inactive)
CC(C)C(C)NC(=O)COc1ncnc2ccccc12 (stereo unspecified) | 0.9 (inactive)

SMILES | activation factor
Cc1cc(C)nc(NC(=O)C(C)N2C(=O)c3ccccc3C2=O)n1 (stereo unspecified) | 1.2 (inactive)
O=C(NCCCN1CCN(C2CCCCC2)CC1)Nc1ccccc1C(F)(F)F | 1 (inactive)
O=C(/C=C\NCC(=O)c1ccccc1)c1ccccc1 | 0.9 (inactive)
COc1cccc(/C=N\Nc2nncc(-c3ccccc3)n2)c1 | 0.9 (inactive)
CC(=O)N/C(=C/c1ccc(Cl)cc1)C(=O)NCCc1c[nH]c2ccccc12 | 2.7 (active)
O=C(NCc1cccs1)C1CCN(S(=O)(=O)c2ccc3c(c2)OCCO3)CC1 | 2.7 (active)
O=C(Nc1ccc(S(=O)(=O)N2CCc3ccccc3C2)cc1)c1ccccc1 | 1 (inactive)
CCCCOCCCNC(=O)c1ccccc1OCC | 2.9 (active)
COc1ccc(-c2csc3nc(-c4ccccc4F)oc(=O)c23)cc1OC | 1 (inactive)
COc1ccccc1C(=O)C(O)c1ccccc1OC (stereo unspecified) | 1 (inactive)
Cc1cc([N+](=O)[O-])ccc1NCc1cccc([N+](=O)[O-])c1 | 1 (inactive)
O=c1c([N+](=O)[O-])cc(C(F)(F)F)cn1Cc1cccc(Cl)c1 | 0.8 (inactive)
O=C(CCS(=O)(=O)c1cccc2nsnc12)N1CCN(c2ccccc2F)CC1 | 2.4 (active)
Cc1ccc(NC(=O)C2CC(c3ccc(F)cc3)=NO2)cc1 (stereo unspecified) | 0.8 (inactive)
Cc1ccc(-c2nn(-c3ccccc3)cc2/C=N/NC(=O)c2ccc3c(c2)OCO3)cc1 | 0.2 (inactive)
Cc1ccc(C(=O)OC2=CC(=O)CC(C)(C)C2)cc1 | 0.7 (inactive)
O=C(CSc1nc(C2CC2)nc2ccccc12)Nc1ccc2c(c1)OCCO2 | 0.6 (inactive)
COc1ccc(/C=C(\NC(=O)c2ccc(OC)c(OC)c2)C(=O)NCCc2c[nH]c3ccccc23)cc1 | 0.6 (inactive)
